Outcome and AC50 data for four compounds are collected here from PubChem BioAssay (EPA / NIEHS).

Records with an inconclusive call do not appear. A structure can be active in one record and inactive in another. The source made the active and inactive calls. Rule for the calls, unless noted: active = hit-call score of the fitted dose curve at least 0.9, where 1 is the maximum; inactive = score below 0.9.

Read-out in experiment [1]: Nuclear factor erythroid 2-related factor 2 (Homo sapiens) (UniProt Q16236)
Nature of the experiment: LTEA_HepaRG_NFE2L2: Life Technologies and Expression Analysis (LTEA) Assay for Nuclear factor erythroid 2-related factor 2 (NFE2L2) Transcription Factor using HepaRG (AID 2283527).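 For Outcome: TaqMan qRT-PCR transcript level normalised to ACTB GAPDH and POLR2A housekeeping genes.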 The following applies: mRNA level, 48 h; actives raise or lower the signal. Put shortly:
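Differentiated human HepaRG cells in serum-free induction medium were exposed for 48 h to eight concentrations (top 100 uM, half-log dilutions, 0.5% DMSO), in duplicate. NFE2L2 mRNA was quantified by TaqMan qRT-PCR, normalized to ACTB, GAPDH and POLR2A, with bidirectional fitting versus DMSO.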

Read-out in experiment [2]: succinate dehydrogenase complex iron sulfur subunit B (SDHB), SDHB (gene 6390)
The experiment is described as follows: LTEA_HepaRG_SDHB: Life Technologies and Expression Analysis (LTEA) Assay for succinate dehydrogenase complex iron sulfur subunit B (SDHB) using HepaRG (AID 2283528). The following applies: mRNA level, 48 h; actives raise or lower the signal. Put shortly: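 HepaRG cells (~100,000/well, plated 48 h) exposed in duplicate for 48 h in serum-free induction medium to 8-point half-log series from 100 uM in 0.5% DMSO; mRNA by qRT-PCR normalised to ACTB, GAPDH, POLR2A; bidirectional fit versus DMSO.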

Read-out in experiment [3]: Signal transducer and activator of transcription 3 (Homo sapiens) (UniProt P40763)
The experiment is described as follows: LTEA_HepaRG_STAT3: Life Technologies and Expression Analysis (LTEA) Assay for Signal transducer and activator of transcription (STAT3) using HepaRG (AID 2283529). The conditions noted are these: mRNA level, 48 h; actives raise or lower the signal. Put shortly: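 Differentiated human HepaRG cells in serum-free induction medium were exposed in duplicate for 48 h to eight half-log concentrations up to 100 uM in 0.5% DMSO. STAT3 mRNA was quantified by TaqMan qRT-PCR, normalized to ACTB, GAPDH and POLR2A, and fitted bidirectionally against DMSO.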

Read-out in experiment [4]: solute carrier (SLCO1B1), SLCO1B1 (gene 10599)
Nature of the experiment: LTEA_HepaRG_SLCO1B1: Life Technologies and Expression Analysis (LTEA) Assay for solute carrier (SLCO1B1) using HepaRG (AID 2283530). The following applies: mRNA level, 48 h; actives raise or lower the signal. An outline of the steps:
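Gain or loss of SLCO1B1 mRNA is fitted against the 0.5% DMSO vehicle in human HepaRG liver cells treated 48 h at up to 100 uM in half-log steps. Expression comes from qRT-PCR normalized to endogenous controls.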

Read-out in experiment [5]: sulfotransferase 2A1 (SULT2A1), SULT2A1 (gene 6822)
Nature of the experiment: LTEA_HepaRG_SULT2A1: Life Technologies and Expression Analysis (LTEA) Assay for sulfotransferase 2A1 (SULT2A1) using HepaRG (AID 2283531). The following applies: mRNA level, 48 h; actives raise or lower the signal. An outline of the steps:
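Cells were plated and cultured 48 h, switched to serum-free induction medium, then dosed in duplicate for 48 h (8 concentrations, max 100 uM). RNA was isolated and SULT2A1 expression measured by qRT-PCR; gain or loss of signal fitted relative to DMSO.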

Read-out in experiment [6]: Transforming Growth Factor (TGFA), TGFA (gene 7039)
Nature of the experiment: LTEA_HepaRG_TGFA: Life Technologies and Expression Analysis (LTEA) Assay for Transforming Growth Factor (TGFA) using HepaRG (AID 2283532). The conditions noted are these: mRNA level, 48 h; actives raise or lower the signal. An outline of the steps:
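Differentiated human HepaRG cells, plated 48 h then switched to serum-free induction medium, were exposed in duplicate for 48 h to 8-point half-log series from 100 uM in 0.5% DMSO. TGFA mRNA measured by qRT-PCR, normalized to ACTB/GAPDH/POLR2A, bidirectional fit versus DMSO.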

Read-out in experiment [7]: Transforming Growth Factor (TGFB1), TGFB1 (gene 7040)
The experiment is described as follows: LTEA_HepaRG_TGFB1: Life Technologies and Expression Analysis (LTEA) Assay for Transforming Growth Factor (TGFB1) Transporter using HepaRG (AID 2283533). The following applies: mRNA level, 48 h; actives raise or lower the signal. An outline of the steps:
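Expression change of TGFB1 in human HepaRG cells is measured after a 48 h chemical exposure, up to 100 uM in 0.5% DMSO vehicle. Curves are fitted in both directions relative to the DMSO baseline.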

Read-out in a further experiment: TIMP1, TIMP1 (gene 7076)
The experiment is described as follows: LTEA_HepaRG_TIMP1: Life Technologies and Expression Analysis (LTEA) Assay for TIMP1 using HepaRG (AID 2283534). The conditions noted are these: mRNA level, 48 h; actives raise or lower the signal. Put shortly: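 We dosed human liver HepaRG cultures for 48 hours with up to 100 uM test chemical and measured TIMP1 expression by qRT-PCR. Activity in either direction is fitted relative to the 0.5% DMSO vehicle.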

Read-out in experiment [8]: Tumor necrosis factor receptor 1 (TNFRSF1A), TNFRSF1A (gene 7132)
Nature of the experiment: LTEA_HepaRG_TNFRSF1A: Life Technologies and Expression Analysis (LTEA) Assay for Tumor necrosis factor receptor 1 (TNFRSF1A) using HepaRG (AID 2283535). The following applies: mRNA level, 48 h; actives raise or lower the signal. Put shortly:
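Expression of TNFRSF1A in human HepaRG liver cells was measured by qRT-PCR 48 h after chemical dosing (maximum 100 uM). Bidirectional curve fitting used 0.5% DMSO as baseline.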

Read-out in experiment [9]: UDP glucuronosyltransferase (UGT1A1), UGT1A1 (gene 54658)
The experiment is described as follows: LTEA_HepaRG_UGT1A1: Life Technologies and Expression Analysis (LTEA) Assay for UDP glucuronosyltransferase (UGT1A1) using HepaRG (AID 2283538). The following applies: mRNA level, 48 h; actives raise or lower the signal. Put shortly:
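HepaRG cells, 0.5% DMSO vehicle, 48 h exposure in serum-free induction medium to 8-point half-log series topping at 100 uM, in duplicate. UGT1A1 mRNA by Fluidigm qRT-PCR, normalized to ACTB/GAPDH/POLR2A; bidirectional fit versus DMSO.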

Read-out in experiment [10]: UDP glucuronosyltransferase (UGT1A6), UGT1A6 (gene 54578)
The experiment is described as follows: LTEA_HepaRG_UGT1A6: Life Technologies and Expression Analysis (LTEA) Assay for UDP glucuronosyltransferase (UGT1A6) using HepaRG (AID 2283539). The following applies: mRNA level, 48 h; actives raise or lower the signal. An outline of the steps:
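Endpoint is UGT1A6 transcript induction or loss in a human liver cell line, quantified by TaqMan qRT-PCR 48 h after dosing. Concentrations ran from 100 uM downward in half-log steps in 0.5% DMSO; activity was fitted in both directions versus vehicle.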

Read-out in experiment [11]: X-box binding protein 1 (XBP1), XBP1 (gene 7494)
The experiment is described as follows: LTEA_HepaRG_XBP1: Life Technologies and Expression Analysis (LTEA) Assay for X-box binding protein 1 (XBP1) using HepaRG (AID 2283540). The following applies: mRNA level, 48 h; actives raise or lower the signal. An outline of the steps: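 Human HepaRG monolayers receive test chemical for 48 h across an eight-point half-log series starting at 100 uM. XBP1 mRNA gain or loss is scored against DMSO by qRT-PCR.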

A short description of experiment [12]: LTEA_HepaRG_LDH_cytotoxicity: Cytotoxicity Assessment in the Life Technologies and Expression Analysis (LTEA) Assay (AID 2283563; active = hit-call score of the fitted dose curve at least 0.9, where 1 is the maximum;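 for AC50: LDH activity released into spent culture medium as a marker of cell death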). Put shortly:
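Human HepaRG hepatic cells are treated with test chemicals for 48 h at up to 100 uM in 0.5% DMSO. Cytotoxicity is scored from medium LDH against the vehicle control.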

Read-out in experiment [13]: Thyroid Hormone Responsive (THRSP), THRSP (gene 7069)
Nature of the experiment: LTEA_HepaRG_THRSP: Life Technologies and Expression Analysis (LTEA) Assay for Thyroid Hormone Responsive (THRSP) using HepaRG (AID 2283536). The following applies: mRNA level, 48 h; actives raise or lower the signal. Put shortly:
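Differentiated human HepaRG cells were exposed in duplicate for 48 h in serum-free induction medium to eight concentrations (top 100 uM, half-log steps, 0.5% DMSO). Expression was quantified by TaqMan qRT-PCR, normalized to ACTB, GAPDH and POLR2A, with bidirectional fitting against DMSO.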

Read-out in experiment [14]: Cellular tumor antigen p53 (Homo sapiens) (UniProt P04637)
The experiment is described as follows: LTEA_HepaRG_TP53: Life Technologies and Expression Analysis (LTEA) Assay for Tumor Protein P53 (TP53) using HepaRG (AID 2283537). The conditions noted are these: mRNA level, 48 h; actives raise or lower the signal. An outline of the steps:
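Differentiated HepaRG cells in serum-free induction medium exposed 48 h in duplicate to 8 half-log concentrations, top 100 uM, 0.5% DMSO. TP53 mRNA by TaqMan qRT-PCR (Fluidigm), normalized to ACTB, GAPDH, POLR2A; fitted bidirectionally versus DMSO.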

The target of experiment [15] is Cellular tumor antigen p53 (Homo sapiens) (UniProt P04637). The experiment is described as follows: TOX21_p53_BLA_p2_ratio: Tox21 HCT-116 p53 Agonism Beta-lactamase Assay, Ratio, Phase 2 (AID 2283592; active = hit-call score of the fitted dose curve at least 0.9, where 1 is the maximum). Put shortly:
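An inducible beta-lactamase reporter in HCT116 cells signals p53 pathway activation. After 16 h chemical exposure at 37C, cells load CCF4-AM substrate for 2 h at room temperature; activity is the cleaved/uncleaved emission ratio relative to DMSO.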

The target is the same in experiment [16]. The experiment is described as follows: TOX21_p53_BLA_p3_ratio: Tox21 HCT-116 p53 Agonism Beta-lactamase Assay, Ratio, Phase 3 (AID 2283596; active = hit-call score of the fitted dose curve at least 0.9, where 1 is the maximum). An outline of the steps: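 HCT116 p53-bla cells (4000/well) given compound in DMSO (217-fold dilution) after 5 h, incubated 16 h at 37C. CCF4-AM substrate 2 h at room temperature; 460/530 nm emission ratio, gain fitted against DMSO.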

Experiment [17] is described as follows: ATG_XTT_Cytotoxicity: Cytotoxicity Assessment in the Attagene TRANS-FACTORIAL HepG2 Assay (AID 2283584; active = hit-call score of the fitted dose curve at least 0.9, where 1 is the maximum;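 note: XTT signal for cell number as viability in transfected HepG2 cells; cells exposed to compound for 24 h before reading; active means loss of viability signal versus DMSO baseline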). An outline of the steps: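 Transfect HepG2 with GAL4-UAS reporter units, dose compound, incubate 24 h, then measure viable cell number by XTT. Fit concentration response against DMSO baseline.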
Experiment [18] is described as follows: TOX21_p53_BLA_p2_viability: Viability Assessment in the Tox21 HCT-116 p53 Agonism Beta-lactamase Assay, Phase 2 (AID 2283591; active = hit-call score of the fitted dose curve at least 0.9, where 1 is the maximum;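 note: compound exposure lasted 16 h at 37 °C; actives lower the ATP signal meaning cytotoxicity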). An outline of the steps: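 HCT-116 p53-bla cells (4000/well) rested 5 h at 37C, then received compounds in DMSO (217-fold dilution) for 16 h at 37C, 5% CO2. After the CCF4 read, CellTiter-Glo was added; ATP luminescence was read after 30 min at room temperature.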

The nature of experiment [19]: TOX21_p53_BLA_p3_viability: Viability Assessment in the Tox21 HCT-116 p53 Agonism Beta-lactamase Assay, Phase 3 (AID 2283593; active = hit-call score of the fitted dose curve at least 0.9, where 1 is the maximum;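 note: cells exposed to compound for 16 h before reading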). Put shortly:
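HCT-116 cells (4000/well) rested 5 h at 37C, then got DMSO compounds by pin tool (217-fold dilution) for 16 h at 37C, 5% CO2. After the bla read, CellTiter-Glo was added and luminescence read at 30 min, room temperature.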

Sequence of Cellular tumor antigen p53 (Homo sapiens) (P04637 whole entry, looked up): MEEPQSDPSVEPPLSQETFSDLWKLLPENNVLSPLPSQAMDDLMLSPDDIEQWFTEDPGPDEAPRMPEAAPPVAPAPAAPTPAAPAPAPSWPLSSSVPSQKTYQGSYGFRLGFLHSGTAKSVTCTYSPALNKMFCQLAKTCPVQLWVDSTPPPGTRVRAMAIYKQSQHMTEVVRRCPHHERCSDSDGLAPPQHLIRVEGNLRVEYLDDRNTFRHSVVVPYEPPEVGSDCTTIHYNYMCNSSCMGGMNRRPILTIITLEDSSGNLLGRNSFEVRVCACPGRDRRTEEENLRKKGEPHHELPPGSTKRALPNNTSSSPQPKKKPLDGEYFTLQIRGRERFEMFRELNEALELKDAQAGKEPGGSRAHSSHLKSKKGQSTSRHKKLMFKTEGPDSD
Sequence of Nuclear factor erythroid 2-related factor 2 (Homo sapiens) (Q16236 whole entry, looked up): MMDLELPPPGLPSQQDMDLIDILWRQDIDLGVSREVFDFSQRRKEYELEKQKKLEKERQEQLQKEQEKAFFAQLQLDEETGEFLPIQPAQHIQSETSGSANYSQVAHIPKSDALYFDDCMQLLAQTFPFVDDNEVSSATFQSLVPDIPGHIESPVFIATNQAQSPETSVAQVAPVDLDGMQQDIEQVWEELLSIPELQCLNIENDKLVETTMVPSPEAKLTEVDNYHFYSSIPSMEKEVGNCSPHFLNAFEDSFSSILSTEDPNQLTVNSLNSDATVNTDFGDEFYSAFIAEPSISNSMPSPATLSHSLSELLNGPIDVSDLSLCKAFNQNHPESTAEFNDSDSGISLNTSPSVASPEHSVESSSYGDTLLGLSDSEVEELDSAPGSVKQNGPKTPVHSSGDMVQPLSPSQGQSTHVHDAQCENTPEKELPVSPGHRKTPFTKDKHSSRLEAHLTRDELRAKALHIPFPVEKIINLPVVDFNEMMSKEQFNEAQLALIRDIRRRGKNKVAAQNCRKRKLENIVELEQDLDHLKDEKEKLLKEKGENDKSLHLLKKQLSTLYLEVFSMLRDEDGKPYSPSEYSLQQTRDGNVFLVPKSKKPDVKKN
Sequence of Signal transducer and activator of transcription 3 (Homo sapiens) (P40763 whole entry, looked up): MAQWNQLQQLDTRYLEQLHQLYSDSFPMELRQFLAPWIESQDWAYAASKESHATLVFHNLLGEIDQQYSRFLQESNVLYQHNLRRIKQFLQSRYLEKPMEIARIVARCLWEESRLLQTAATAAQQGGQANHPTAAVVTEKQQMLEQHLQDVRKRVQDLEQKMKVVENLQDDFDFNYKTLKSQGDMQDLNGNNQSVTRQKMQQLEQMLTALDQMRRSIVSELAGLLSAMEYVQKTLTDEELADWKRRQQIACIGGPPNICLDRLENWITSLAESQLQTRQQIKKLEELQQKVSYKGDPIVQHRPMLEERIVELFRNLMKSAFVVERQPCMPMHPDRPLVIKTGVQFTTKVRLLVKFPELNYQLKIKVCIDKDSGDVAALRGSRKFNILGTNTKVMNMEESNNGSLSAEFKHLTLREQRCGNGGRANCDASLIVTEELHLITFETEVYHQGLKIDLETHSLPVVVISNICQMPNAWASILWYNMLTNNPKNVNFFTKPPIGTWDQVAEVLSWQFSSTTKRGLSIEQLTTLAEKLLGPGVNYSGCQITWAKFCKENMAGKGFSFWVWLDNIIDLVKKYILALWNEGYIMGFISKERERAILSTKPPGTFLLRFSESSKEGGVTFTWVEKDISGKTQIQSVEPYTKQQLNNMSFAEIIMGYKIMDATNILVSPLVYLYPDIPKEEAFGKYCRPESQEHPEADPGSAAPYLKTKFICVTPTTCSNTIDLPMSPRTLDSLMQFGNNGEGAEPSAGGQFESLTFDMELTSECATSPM

In the case of `O=C(NS(=O)(=O)/C=C/c1cccs1)c1ccc(F)cc1Br`, the compound was called inactive in experiment [1], in experiment [2], in experiment [3], in experiment [4], in experiment [5] and in experiment [6]. For the same compound, the outcome in experiment [7] is “inactive”; with TIMP1, TIMP1 (gene 7076) it was “inactive”; in [8] it was “inactive”; in experiment [10] it was “inactive”; in experiment [11] it was “inactive”; in experiment [12], “inactive”. The AC50 in experiment [9] was 14 µM (active).

`C=CCCCCCCCCCCCC`: the compound was classed as inactive in experiment [1], in experiment [3], in experiment [4], in experiment [5], in experiment [6] and in [7]. Also, the outcome in the experiment with TIMP1, TIMP1 (gene 7076) is “inactive”; in [8], “inactive”; in experiment [13], “inactive”; in experiment [14], “inactive”; in [9] it was “inactive”; in experiment [10], “inactive”. Moreover, the compound was classed as inactive in experiment [11], in experiment [12], in experiment [15] and in experiment [16].

On to `CN(C)CCCN1c2ccccc2Sc2ccc(Cl)cc21`, for which the concentration at half-maximal activity (AC50) in [1] is 82.4 µM (active); in experiment [5] it was 82.7 µM (active); in [7], 12.5 µM (active); in experiment [13], 15.8 µM (active); in experiment [12], 38.4 µM (active); in [17] it was 43.2 µM (active). The AC50 in experiment [18] is 73.4 µM (active); in experiment [15], 6.66 µM (active). The outcome in experiment [3] was “inactive”; in [4], “inactive”; in experiment [6], “inactive”; in the experiment with TIMP1, TIMP1 (gene 7076), “inactive”; in experiment [8], “inactive”; in experiment [14] it was “inactive”. The compound was classed as inactive in experiment [9], in [10], in [11], in experiment [15], in [19] and in experiment [16].

Consider `CSc1ccc(Oc2ccc(S(N)(=O)=O)cc2CN(C)C)cc1C`, for which the call in experiment [1], in experiment [2], in experiment [3], in [4], in [6] and in experiment [7] was inactive. Also, the outcome with TIMP1, TIMP1 (gene 7076) is “inactive”; in [8], “inactive”; in experiment [9] it was “inactive”; in [10], “inactive”; in experiment [11] it was “inactive”. The AC50 in experiment [12] is 81.4 µM (active).

A word on the AC50: it is the midpoint of the concentration-response curve, whichever way the signal moves.
